# Key:
# Test in all cases: DAPPL (digital affinity profiling via proximity ligation, sequencing); 10 mM Tris-HCl pH 7.5, 50 mM NaCl, 1 mM DTT, 4% glycerol, room temperature, 30 min; GST-TFs on glutathione beads, 16-mer random dsDNA library, 0.1% formaldehyde crosslink after washing; high values mean tight binding
# [1] = target: HSF1 (Homo sapiens, UniProt Q00613 1-529); conditions: protein: recombinant; tags: N-terminal GST; chain copies: 3; dsDNA, one strand shown
# Method in brief: (§1)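 Pools were built from human transcription factors expressed in yeast as GST fusions, captured on glutathione beads and DNA-barcoded, along with a tag-only sample. Incubation with 200 nmole of a 16-mer random double-stranded DNA library lasted 30 min at room temperature in Tris/NaCl/DTT/glycerol buffer, and was followed by washing, 0.1% formaldehyde crosslinking, proximity ligation, PCR amplification and Illumina NextSeq500 sequencing. Binding signal is the quotient of each hexamer's read frequency for a factor and its frequency for the tag-only sample.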
# [2] = target: CRX (Homo sapiens, UniProt O43186 1-299); conditions: protein: recombinant; tags: N-terminal GST; dsDNA, one strand shown
# Chain of CRX (O43186 whole entry): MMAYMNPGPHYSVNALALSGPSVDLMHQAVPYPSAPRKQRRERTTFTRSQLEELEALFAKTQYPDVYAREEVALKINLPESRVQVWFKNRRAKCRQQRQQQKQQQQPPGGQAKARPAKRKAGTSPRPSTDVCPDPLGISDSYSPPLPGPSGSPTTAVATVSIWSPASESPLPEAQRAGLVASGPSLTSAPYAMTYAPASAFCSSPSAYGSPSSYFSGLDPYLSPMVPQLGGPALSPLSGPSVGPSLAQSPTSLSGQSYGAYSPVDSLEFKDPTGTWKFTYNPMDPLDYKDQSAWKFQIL
# Method in brief: as §1
# [3] = target: T1, EHF (Homo sapiens, UniProt Q9NZC4 1-300); conditions: protein: recombinant; tags: N-terminal GST; dsDNA, one strand shown
# T1 sequence: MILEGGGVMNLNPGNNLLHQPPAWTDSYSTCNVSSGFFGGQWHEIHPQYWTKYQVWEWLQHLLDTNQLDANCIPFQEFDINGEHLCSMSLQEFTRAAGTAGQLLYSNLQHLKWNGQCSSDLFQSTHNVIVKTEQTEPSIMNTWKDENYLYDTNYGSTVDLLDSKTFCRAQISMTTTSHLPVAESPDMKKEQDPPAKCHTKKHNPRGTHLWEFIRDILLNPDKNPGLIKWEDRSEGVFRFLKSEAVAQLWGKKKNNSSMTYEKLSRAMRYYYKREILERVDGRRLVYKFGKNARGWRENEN
# Method in brief: as §1
# [4] = target: T2, ERF (Homo sapiens, UniProt P50548 1-548); conditions: protein: recombinant; tags: N-terminal GST; dsDNA, one strand shown
# T2 sequence: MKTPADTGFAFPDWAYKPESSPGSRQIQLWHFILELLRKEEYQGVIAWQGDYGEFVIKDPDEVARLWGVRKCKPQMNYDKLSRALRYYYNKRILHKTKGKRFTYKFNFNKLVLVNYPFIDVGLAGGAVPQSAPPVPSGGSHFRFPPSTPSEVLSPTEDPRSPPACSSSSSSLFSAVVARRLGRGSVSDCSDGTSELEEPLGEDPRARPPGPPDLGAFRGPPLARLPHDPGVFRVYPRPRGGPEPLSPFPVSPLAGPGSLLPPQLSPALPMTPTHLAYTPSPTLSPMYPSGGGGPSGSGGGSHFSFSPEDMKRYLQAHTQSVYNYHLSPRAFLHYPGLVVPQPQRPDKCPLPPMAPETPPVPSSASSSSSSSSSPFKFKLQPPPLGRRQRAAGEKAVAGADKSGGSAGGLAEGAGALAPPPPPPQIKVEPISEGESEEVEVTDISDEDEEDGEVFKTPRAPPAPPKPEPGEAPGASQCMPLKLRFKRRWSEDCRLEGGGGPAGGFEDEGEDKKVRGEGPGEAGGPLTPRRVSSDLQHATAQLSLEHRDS
# Method in brief: as §1
# [5] = target: T3, SPIC (Homo sapiens, UniProt Q8N5J4 1-248); conditions: protein: recombinant; tags: N-terminal GST; dsDNA, one strand shown
# T3 sequence: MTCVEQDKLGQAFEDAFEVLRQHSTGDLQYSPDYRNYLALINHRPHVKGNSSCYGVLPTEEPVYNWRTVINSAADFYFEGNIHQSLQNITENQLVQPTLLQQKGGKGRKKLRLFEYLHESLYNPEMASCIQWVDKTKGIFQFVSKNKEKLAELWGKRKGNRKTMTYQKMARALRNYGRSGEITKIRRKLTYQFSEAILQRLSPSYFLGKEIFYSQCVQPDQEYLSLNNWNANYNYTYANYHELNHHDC
# Method in brief: as §1
# [6] = target: T4, ETV7 (Homo sapiens, UniProt Q9Y603 1-341); conditions: protein: recombinant; tags: N-terminal GST; dsDNA, one strand shown
# T4 sequence: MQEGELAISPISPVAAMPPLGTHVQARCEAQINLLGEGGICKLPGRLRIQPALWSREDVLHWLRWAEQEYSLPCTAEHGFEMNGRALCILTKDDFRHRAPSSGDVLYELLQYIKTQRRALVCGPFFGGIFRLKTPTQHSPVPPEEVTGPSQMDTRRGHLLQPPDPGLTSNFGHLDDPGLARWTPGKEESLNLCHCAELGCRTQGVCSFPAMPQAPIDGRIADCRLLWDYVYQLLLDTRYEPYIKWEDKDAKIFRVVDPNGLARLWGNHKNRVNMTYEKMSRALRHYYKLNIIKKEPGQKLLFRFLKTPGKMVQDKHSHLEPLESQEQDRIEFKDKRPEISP
# Method in brief: as §1
# [7] = target: SPIB (Homo sapiens, UniProt Q01892 1-262); conditions: protein: recombinant; tags: N-terminal GST; dsDNA, one strand shown
# Chain of SPIB (Q01892 whole entry): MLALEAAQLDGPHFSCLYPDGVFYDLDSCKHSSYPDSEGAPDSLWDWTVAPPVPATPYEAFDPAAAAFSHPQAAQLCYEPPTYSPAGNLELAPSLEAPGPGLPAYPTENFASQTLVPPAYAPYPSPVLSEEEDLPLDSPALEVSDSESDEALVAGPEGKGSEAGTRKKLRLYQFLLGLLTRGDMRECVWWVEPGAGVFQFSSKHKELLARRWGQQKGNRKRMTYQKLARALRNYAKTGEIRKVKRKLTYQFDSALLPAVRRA
# Method in brief: as §1
# [8] = target: T5, ETV3L (Homo sapiens, UniProt Q6ZN32 1-361); conditions: protein: recombinant; tags: N-terminal GST; dsDNA, one strand shown
# T5 sequence: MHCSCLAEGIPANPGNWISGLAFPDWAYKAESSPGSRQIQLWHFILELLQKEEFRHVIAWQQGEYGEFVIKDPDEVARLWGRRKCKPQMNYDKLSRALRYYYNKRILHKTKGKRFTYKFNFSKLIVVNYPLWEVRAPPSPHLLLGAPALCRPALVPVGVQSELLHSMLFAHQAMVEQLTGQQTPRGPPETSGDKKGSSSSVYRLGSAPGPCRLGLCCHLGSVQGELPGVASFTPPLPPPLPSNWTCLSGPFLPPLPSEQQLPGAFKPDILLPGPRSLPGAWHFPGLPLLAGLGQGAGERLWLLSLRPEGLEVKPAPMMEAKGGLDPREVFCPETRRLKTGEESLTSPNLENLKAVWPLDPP
# Method in brief: as §1
# [9] = target: T6, SPDEF (Homo sapiens, UniProt O95238 1-335); conditions: protein: recombinant; tags: N-terminal GST; dsDNA, one strand shown
# T6 sequence: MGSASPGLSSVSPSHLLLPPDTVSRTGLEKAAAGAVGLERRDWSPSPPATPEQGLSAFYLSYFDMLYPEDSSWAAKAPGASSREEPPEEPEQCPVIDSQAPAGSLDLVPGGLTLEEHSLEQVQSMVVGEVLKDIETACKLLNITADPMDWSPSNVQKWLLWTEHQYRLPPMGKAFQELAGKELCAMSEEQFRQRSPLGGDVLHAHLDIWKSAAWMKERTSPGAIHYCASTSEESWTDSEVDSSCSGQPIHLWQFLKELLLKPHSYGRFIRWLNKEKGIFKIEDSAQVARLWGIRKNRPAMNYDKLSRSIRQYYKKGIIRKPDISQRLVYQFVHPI
# Method in brief: as §1
# Chain of HSF1 (Q00613 whole entry, the tested form may be a part): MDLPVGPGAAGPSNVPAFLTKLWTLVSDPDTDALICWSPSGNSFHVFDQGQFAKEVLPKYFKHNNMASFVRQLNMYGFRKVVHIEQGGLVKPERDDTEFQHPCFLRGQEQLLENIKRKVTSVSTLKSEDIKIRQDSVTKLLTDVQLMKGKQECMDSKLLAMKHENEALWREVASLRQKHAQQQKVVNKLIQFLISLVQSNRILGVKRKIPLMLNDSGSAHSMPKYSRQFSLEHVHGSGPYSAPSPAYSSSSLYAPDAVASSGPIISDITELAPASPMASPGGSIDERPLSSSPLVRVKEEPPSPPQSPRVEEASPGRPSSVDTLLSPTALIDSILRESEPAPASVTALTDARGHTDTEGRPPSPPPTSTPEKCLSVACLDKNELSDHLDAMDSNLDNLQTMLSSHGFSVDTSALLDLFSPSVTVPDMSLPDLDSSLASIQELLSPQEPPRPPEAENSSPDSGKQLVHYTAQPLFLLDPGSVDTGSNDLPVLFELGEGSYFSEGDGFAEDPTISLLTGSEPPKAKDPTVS
sequence,measurement,setting,value
AGGGAT,binding signal,[1],"1.1 fold enrichment (6-mer frequency, TF over GST control)"
same,binding signal,[2],"1.49 fold enrichment (6-mer frequency, TF over GST control)"
ATCCAG,binding signal,[1],"1.53 fold enrichment (6-mer frequency, TF over GST control)"
same,binding signal,[2],"1.29 fold enrichment (6-mer frequency, TF over GST control)"
AGAGAT,binding signal,[1],"1.16 fold enrichment (6-mer frequency, TF over GST control)"
same,binding signal,[2],"1.38 fold enrichment (6-mer frequency, TF over GST control)"
AGCGAA,binding signal,[3],"1.06 fold enrichment (6-mer frequency, TF over GST control)"
same,binding signal,[1],"1.02 fold enrichment (6-mer frequency, TF over GST control)"
TAAGAG,binding signal,[1],"1.19 fold enrichment (6-mer frequency, TF over GST control)"
same,binding signal,[2],"1.46 fold enrichment (6-mer frequency, TF over GST control)"
GGAATA,binding signal,[1],"1.44 fold enrichment (6-mer frequency, TF over GST control)"
same,binding signal,[2],"1.02 fold enrichment (6-mer frequency, TF over GST control)"
same,binding signal,[4],"1.02 fold enrichment (6-mer frequency, TF over GST control)"
GCGCGT,binding signal,[5],"1 fold enrichment (6-mer frequency, TF over GST control)"
CAGAAC,binding signal,[1],"1.62 fold enrichment (6-mer frequency, TF over GST control)"
same,binding signal,[6],"1.03 fold enrichment (6-mer frequency, TF over GST control)"
GAAAGT,binding signal,[1],"1.26 fold enrichment (6-mer frequency, TF over GST control)"
same,binding signal,[6],"1 fold enrichment (6-mer frequency, TF over GST control)"
TCCAGA,binding signal,[1],"3.36 fold enrichment (6-mer frequency, TF over GST control)"
same,binding signal,[2],"1.5 fold enrichment (6-mer frequency, TF over GST control)"
GCATGC,binding signal,[5],"1.07 fold enrichment (6-mer frequency, TF over GST control)"
GAATCA,binding signal,[7],"1.03 fold enrichment (6-mer frequency, TF over GST control)"
same,binding signal,[1],"1.06 fold enrichment (6-mer frequency, TF over GST control)"
same,binding signal,[2],"1.04 fold enrichment (6-mer frequency, TF over GST control)"
GGATTC,binding signal,[1],"1.13 fold enrichment (6-mer frequency, TF over GST control)"
same,binding signal,[2],"1.15 fold enrichment (6-mer frequency, TF over GST control)"
same,binding signal,[8],"1.02 fold enrichment (6-mer frequency, TF over GST control)"
same,binding signal,[9],"1.07 fold enrichment (6-mer frequency, TF over GST control)"

# Source: paper PMC7862700, “An all-to-all approach to the identification of sequence-specific readers for epigenetic DNA modifications on cytosine”
